According to PubChem BioAssay (Tox21):
A number with no mark means an inactive call. Results filed as inconclusive are left out. Calls of active or inactive are those of the source. The call rests on the fitted dose curve; in most records, active means well fitted curve in the direction sought with a large enough effect in the repeat runs; inconclusive means weak or mixed curves; inactive means no such curve, though single readings can be large; an effect the other way counts as inactive or inconclusive. Where a SMILES comes first, the peptide text is derived from it. [ ]: non-standard residue; d: D form. pGlu = O=C1CC[C@@H](C(=O)O)N1

Assay: A CellTox Green Cytotoxicity Assay to monitor cytotoxicity in HEK293 cells - 0 hour (AID 1224869)
Details: CellTox Green fluorescence; series mostly up to 76.8 µM; cytotoxicity: at the top concentration
How it was run: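 Read-out: fluorescence of a cell-impermeant cyanine dye staining DNA of dead cells, proportional to cytotoxicity. HEK293, 600 cells/well with reagent, compound (23 nL DMSO) added after 5 h; reads at 0, 8, 16, 24, 32, 40 h.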
Further: nearly all actives have a fitted effect of over 50% in size.
On the % scale 0 is the no-effect control and ±100 the full control effect.

SMILES | cytotoxicity
CCCCCCC#CC(=O)OC | 3.5%
O=C(O)CCSCCC(=O)O | -2.96%
O=Cc1cccc(Br)c1 | 2.2%
CCCCCCCCCCCCCCCCCCO | -2.14% [at 35.3 µM]
CCN(C=O)CC | -0.373%
COc1ccc2cc1Oc1cc3c(cc1OC)CC[N+](C)(C)[C@H]3Cc1ccc(cc1)Oc1c(OC)c(OC)cc3c1[C@@H](C2)[N+](C)(C)CC3 | 1.18% [at 35.3 µM]
Cc1ccc(C(=O)c2ccccc2)cc1 | -0.22%
CC(C)C[C@@H](N)C(=O)O | -0.288% [at 15.8 µM]
CC1(C)OC[C@@H](COC(=O)CCc2ccc(OC[C@@H](O)CNCCNC(=O)N3CCOCC3)cc2)O1 | -2.5% [at 35.3 µM]
CC(CC=O)CC(C)(C)C (stereo not drawn) | 0.0656%
CCOC(=O)C(=O)CCCCCCl | 2.6% [at 35.3 µM]
Clc1cc(Cl)cc(Cl)c1 | -1.65%
CO/N=C(\C(=O)N[C@@H]1C(=O)N2C(C(=O)O)=C(CSc3nc(=O)c(O)nn3C)CS[C@H]12)c1csc(N)n1 | -0.1% [at 35.3 µM]
CCNC(=O)[C@@H]1CCCN1C(=O)[C@H](CCCN=C(N)N)NC(=O)[C@H](CC(C)C)NC(=O)CNC(=O)[C@H](Cc1ccc(O)cc1)NC(=O)[C@H](CO)NC(=O)[C@H](Cc1c[nH]c2ccccc12)NC(=O)[C@H](Cc1cnc[nH]1)NC(=O)[C@@H]1CCC(=O)N1 ([pGlu]HWSYGLRP-NHEt) | -0.455% [at 35.3 µM]
CCCO[Si](OCCC)(OCCC)OCCC | -1.45%
CCCCCCCCCCCCSC | 2.42%

SMILES | cytotoxicity
CC(C)(C)c1ccc(-c2ccc(C(C)(C)C)cc2)cc1 | -0.996%
CC(C#N)(CCC(=O)O)N=NC(C)(C#N)CCC(=O)O (stereo not drawn) | 3.05%
NCCCC[C@H](N[C@@H](CCc1ccccc1)C(=O)O)C(=O)N1CCC[C@H]1C(=O)O | 0.655% [at 35.3 µM]
CC(=O)Nc1ccc(OCC(O)CNC(C)C)cc1 (stereo not drawn) | -1.34% [at 35.3 µM]
CCCCOCCOC(=O)CCCCCCCCC(=O)OCCOCCCC | -1.4%
CC(C)C(=O)OC(=O)C(C)C | -2.71%
COc1cc(C)nc(-n2nc(C)cc2OC)n1 | -0.512% [at 35.3 µM]
[O-][n+]1cccc(CO)c1 | -11.4% [at 35.3 µM]
O=S(=O)(O)c1cccc2c(S(=O)(=O)O)cccc12 | 13.7%
CCCCCC(=O)OCCc1ccccc1 | 1.57%
COc1ccccc1OCC1CNC(=O)O1 (stereo not drawn) | 0.358% [at 35.3 µM]
COC(=O)C1=C(C)NC(C)=C(C(=O)OC(C)C)C1c1cccc2nonc12 (stereo not drawn) | -5.01% [at 35.3 µM]
CCC(C(=O)NC(=O)NC(C)=O)c1ccccc1 (stereo not drawn) | 1.48% [at 35.3 µM]
C=CCOCC(O)CO (stereo not drawn) | 0.188%
CC(=O)Oc1cccc(C)c1 | -3.67% [at 35.3 µM]

Assay: qHTS RealTime-Glo MT Cell Viability Assay in HepG2 cells - 40 hour (AID 1224870); further: potency means the concentration at half of the fitted maximal effect
Details: RealTime-Glo luminescence; series mostly up to 76.8 µM; activity change, negative = cytotoxic: at the top concentration
How it was run: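 HepG2 cells (600/well) mixed with RealTime-Glo MT reagent, settled 5 h at 37 C/5% CO2 before compound addition. Nonlytic NanoLuc luminescence from viable-cell prosubstrate reduction read repeatedly during 40 h treatment at 37 C.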

SMILES | activity change, negative = cytotoxic | Potency
CCCCCCC#CC(=O)OC | 4.44% | 
O=C(O)CCSCCC(=O)O | 1.53% | 
O=Cc1cccc(Br)c1 | -1.31% | 
Cc1ccc(C(=O)c2ccc(CC(=O)O)n2C)cc1 | 4.02% [at 35.3 µM] | 
CCCCCCCCCCCCCCCCCCO | -3.4% [at 35.3 µM] | 
CCN(C=O)CC | -4.01% | 
COc1ccc2cc1Oc1cc3c(cc1OC)CC[N+](C)(C)[C@H]3Cc1ccc(cc1)Oc1c(OC)c(OC)cc3c1[C@@H](C2)[N+](C)(C)CC3 |  | 16.9 µM (active)
Cc1ccc(C(=O)c2ccccc2)cc1 | 0.361% | 
CC(C)C[C@@H](N)C(=O)O | 2.01% [at 15.8 µM] | 
O=C(O)CC(C(=O)O)S(=O)(=O)O (stereo not drawn) | 2.66% | 
CC1(C)OC[C@@H](COC(=O)CCc2ccc(OC[C@@H](O)CNCCNC(=O)N3CCOCC3)cc2)O1 | 0.312% [at 35.3 µM] | 
CC(CC=O)CC(C)(C)C (stereo not drawn) | -2.07% | 
NC(CCC(=O)O)C(=O)O (stereo not drawn) | -11.2% | 
CCOC(=O)C(=O)CCCCCCl | 4.02% [at 35.3 µM] | 
Clc1cc(Cl)cc(Cl)c1 | -0.559% | 
CO/N=C(\C(=O)N[C@@H]1C(=O)N2C(C(=O)O)=C(CSc3nc(=O)c(O)nn3C)CS[C@H]12)c1csc(N)n1 | 0.369% [at 35.3 µM] | 
CCNC(=O)[C@@H]1CCCN1C(=O)[C@H](CCCN=C(N)N)NC(=O)[C@H](CC(C)C)NC(=O)CNC(=O)[C@H](Cc1ccc(O)cc1)NC(=O)[C@H](CO)NC(=O)[C@H](Cc1c[nH]c2ccccc12)NC(=O)[C@H](Cc1cnc[nH]1)NC(=O)[C@@H]1CCC(=O)N1 ([pGlu]HWSYGLRP-NHEt) | 0.86% [at 35.3 µM] | 
CCCO[Si](OCCC)(OCCC)OCCC | -4.14% | 
CCCCCCCCCCCCSC | -1.22% | 

SMILES | activity change, negative = cytotoxic | Potency
CC(C)(C)c1ccc(-c2ccc(C(C)(C)C)cc2)cc1 | -2.6% | 
CC(C#N)(CCC(=O)O)N=NC(C)(C#N)CCC(=O)O (stereo not drawn) | 1.54% | 
NCCCC[C@H](N[C@@H](CCc1ccccc1)C(=O)O)C(=O)N1CCC[C@H]1C(=O)O | 1.19% [at 35.3 µM] | 
CC(=O)Nc1ccc(OCC(O)CNC(C)C)cc1 (stereo not drawn) | 0.522% [at 35.3 µM] | 
CCCCOCCOC(=O)CCCCCCCCC(=O)OCCOCCCC | 1.98% | 
CC(C)C(=O)OC(=O)C(C)C | -0.217% | 
CCCOC(=O)CC | 2.1% | 
COc1cc(C)nc(-n2nc(C)cc2OC)n1 | 2.09% [at 35.3 µM] | 
O=[N+]([O-])c1ccc(/C=N\O)o1 | 1.61% [at 35.3 µM] | 
[O-][n+]1cccc(CO)c1 | 1.12% [at 35.3 µM] | 
O=S(=O)(O)c1cccc2c(S(=O)(=O)O)cccc12 | 2.1% | 
CCCCCC(=O)OCCc1ccccc1 | 2.58% | 
COc1ccccc1OCC1CNC(=O)O1 (stereo not drawn) | -1.09% [at 35.3 µM] | 
CCCCCC(C)N (stereo not drawn) | 2.15% [at 35.3 µM] | 
CCC(C(=O)NC(=O)NC(C)=O)c1ccccc1 (stereo not drawn) | -2.81% [at 35.3 µM] | 
CC[C@H]1OC(=O)[C@H](C)[C@@H](O[C@H]2C[C@@](C)(OC)[C@@H](O)[C@H](C)O2)[C@H](C)[C@@H](O[C@@H]2O[C@H](C)C[C@H](N(C)C)[C@H]2O)[C@](C)(OC)C[C@@H](C)C(=O)[C@H](C)[C@@H](O)[C@]1(C)O | 0.352% | 
C=CCOCC(O)CO (stereo not drawn) | 0.29% | 
CC(=O)Oc1cccc(C)c1 | 3.13% [at 35.3 µM] | 
